Reference: PubChem BioAssay (NCI)
About 79,000 compounds went through this panel and 15% of them were active in at least one assay; those are over-represented in the sample as a whole. A number with no mark means an inactive call. Active and inactive are the calls of the source. No stated cut-off is given here; in the data, active means growth inhibition above about 70%; inactive means the rest.

assay: NCI Yeast Anticancer Drug Screen. Data for the bub3 strain (AID 167); details: S. cerevisiae bub3 mutant strain, at 50.0 µM, hits give high values
How it was run: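 Yeast carrying a defined mutation is treated with each compound, and growth is compared with that of vehicle-exposed cells to give inhibition.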

Compound | growth inhibition
NN(c1ccccc1)c1ccccc1 | 24.2%
C[N+](C)(C)CC(=O)N/N=C(/Cc1nc2ccc([N+](=O)[O-])cc2[nH]c1=O)C(=O)Nc1cc(C(F)(F)F)ccc1Cl | -5.4%
CCOC(=O)C(=O)Cc1cnccn1 | -17.8%
CCOC(Nc1ccc(Cl)cc1Cl)C(=O)c1ccccc1 (centres undefined) | 11.8%
O=C1C(Cl)=C(Cl)C(=O)N1c1ccccc1Cl | 34.7%
Cc1cccc(C)c1NC(=O)CCC(=O)NC(N)=NC#N | -23.8%
NC(=O)CC(NC(=O)C(F)(F)F)C(=O)O (centres undefined) | -14.2%
CCN(CC)CCCNc1ccc([N+](=O)[O-])c2nc3ccccc3c(N)c12 | -17.1%
CC(N)(CCSCP(=O)(O)O)C(=O)O (centres undefined) | -7.45%
CCOC(=O)Nc1cc2c(c(N)n1)N=C(c1ccc(OC)cc1)CN2 | 21.5%
CC(C)Oc1c(N(C)CCO)c2cc(Cl)ccc2oc1=O | 5.75%
OC/C(I)=C(I)\C(I)=C(\I)CO | 98.7% (active)
C=C(C)COB(OCC(=C)C)OCC(=C)C | -10.8%

assay: NCI Yeast Anticancer Drug Screen. Data for the mlh1 rad18 strain (AID 175); details: S. cerevisiae mlh1 rad18 strain growth inhibition; at 50.0 µM; hits give high values
How it was run: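 Inhibition values reflect reduced growth of mutant yeast versus vehicle-treated controls following compound exposure; the mutations affect DNA damage repair.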

Compound | growth inhibition
O=C(COC(=O)c1cccc([N+](=O)[O-])c1)c1ccc(Br)cc1 | 5.8%
Cc1ccc(NS(=O)(=O)c2ccc(F)cc2)c(C)c1 | -9.15%
CCOC(=O)N(C)C | 8%
CCCCN1C(=O)CC2[C@@H]3CCc4cc(OC)ccc4C3CC[C@]2(C)C1=O (some centres undefined) | 14.4%
COc1cc2cc(-c3ccc(Cl)c(Cl)c3)[n+](C)cc2cc1OC | 13.7%
Fc1ccc(-c2ccc(F)cc2)cc1 | -23.1%
CC(=O)Nc1ccc(S(=O)(=O)N/N=C/c2ccc3c(c2)OCO3)cc1 | -20.5%
Cc1ccc(/C=C2\N=C(N3CCCC(CO)C3)NC2=O)cc1 (centres undefined) | -44%
O=[N+]([O-])c1ncc(N(CCO)CCO)s1 | -22.3%
Cc1ccc(C)c(NC(=O)C(=O)C2C(=O)C3=C(CC2(C)C)Nc2ccccc2S3)c1 (centres undefined) | -33%
N[C@@H]1CCCC[C@H]1O | -16.1%
CN(C)NC(=O)/C=C\C(=O)O | -3.2%
CC(C)(N)CNc1ccccc1 | -4.4%
CN1c2ccccc2C(=O)NC12CCN(Cc1ccccc1)CC2 | -21.2%
CC1CCN(C(=S)[S-])CC1.CC1CCN(C(=S)[S-])CC1.[Zn] | 32.9%
CN(C)Cc1onc(-c2c(Cl)cccc2Cl)c1C(=O)O | 8.4%
CC(=O)OC1=C(OC(C)=O)N(S(=O)(=O)c2ccc(C)cc2)CCc2ccccc21 | 36%
O=C(Sc1ccccc1)C1OC1c1ccccc1 (centres undefined) | 80.5% (active)

Compound | growth inhibition
CCOC(=O)N1C2C=C(C)C(ON2C(=O)c2ccccc2)C2C(C)C(=O)N21 (centres undefined) | -13.4%
CCOP(=O)(OCC)OC1CC(n2cc(C)c(=O)n(C)c2=O)OC1CO[Si](C)(C)C(C)(C)C (centres undefined) | -12.7%
c1ccc(Sc2nc(Sc3ccccc3)nc(Sc3ccccc3)n2)cc1 | -31.7%
O=C(O)c1csc(C(=O)O)c1 | 8.35%
Nc1ncc(Cl)cn1 | -23.6%
COc1ccc(N)cc1CO | 12.7%
O=C(N/N=C/c1c(O)ccc2ccccc12)c1ccccc1 | 26.4%
CCn1c(=O)c(Cl)c2n(C)c3ccccc3n2c1=O | -1.05%
O=C(NC(=O)c1cccc(Cl)c1)Nc1ccccc1 | -5.15%
NN(c1ccccc1)c1ccccc1 | 19.1%
C[N+](C)(C)CC(=O)N/N=C(/Cc1nc2ccc([N+](=O)[O-])cc2[nH]c1=O)C(=O)Nc1cc(C(F)(F)F)ccc1Cl | 16.2%
CCOC(=O)C(=O)Cc1cnccn1 | -2.65%
CCOC(Nc1ccc(Cl)cc1Cl)C(=O)c1ccccc1 (centres undefined) | 1.8%
O=C1C(Cl)=C(Cl)C(=O)N1c1ccccc1Cl | 55.5%
Cc1cccc(C)c1NC(=O)CCC(=O)NC(N)=NC#N | -23.1%
NC(=O)CC(NC(=O)C(F)(F)F)C(=O)O (centres undefined) | -24.2%
CCN(CC)CCCNc1ccc([N+](=O)[O-])c2nc3ccccc3c(N)c12 | 63.8%
CC(N)(CCSCP(=O)(O)O)C(=O)O (centres undefined) | -27.4%
